An excerpt weighted towards active compounds, which were near 2.1% of everything screened.
CCHF vOTU inh-1: CCHFV vOTU protease inhibitors, primary screen, biochemical, Pep-AMC substrate, fluorescence | Crimean-Congo hemorrhagic fever virus L polyprotein viral ovarian tumor (vOTU) protease … | inhibition, % at 11.5 µM | 370,000 compounds, 0.55% hits | AID 651958, 2012; also: 0% = vehicle wells with enzyme and 100% = no enzyme wells
RN4220 kill: growth inhibition of S. aureus RN4220, primary screen, OD600; 16 h; AID 1259311, 2017; 330,000 compounds, 0.33% hits; inhibition, % (concentration not given with the values); in the data active = inhibition above about 85%;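 also: plate controls were untreated cells for no effect and reference antibiotic for full effect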
PrP UTR inh: inhibition of PrP 5' UTR reporter expression; cell-based PrP 5' UTR mRNA reporter, plate reader; inhibition, % (test concentration not listed); 340,000 compounds, 0.35% hits; in the data active = inhibition above about 52%; also: 0 = median of the neutral control wells
PfHsp40 rescue: rescue of yeast from PfHsp40 toxicity, primary screen, S. cerevisiae, ATP luminescence; AID 504582, 2011; growth rescue, % at 12.5 µM; 340,000 compounds, 0.68% hits; S. cerevisiae expressing PfHsp40, growth rescue; in the data active = growth rescue above about 28%, passing the limit was not always enough;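 also: yeast W303a lacking pdr1 and pdr3 grown in galactose medium; growth measured after three days at 30 °C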
ugtP null kill: growth inhibition of ugtP-null S. aureus, primary screen, RN4220 ugtP deletion, OD600. 330,000 compounds, 0.54% hits. growth inhibition, % (test concentration not listed). AID 1259309, 2017. 16 h; in the data active = growth inhibition above about 68%;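 also: plate controls were untreated wells for no effect and antibiotic for full effect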
PrPC surface inh: inhibitors of human cell surface prion protein PrPC, primary screen, cell-based, TR-FRET; TR-FRET read-out; 370,000 compounds, 0.43% hits; inhibition, % at 13.8 µM; Major prion protein (Homo sapiens), P04156; in the data active = inhibition above about 24%; also: 0% = median of the test wells and 100% = reference compound wells
CCHF vOTU inh-2: CCHFV vOTU protease inhibitors, confirmation, biochemical, Pep-AMC substrate, fluorescence; Recombinant CCHFV vOTU; AID 686976, 2013; shares compounds with CCHF vOTU inh-1; inhibition, % at 11.5 µM; 1,900 compounds, 17% hits
Active calls of the source: *; x = no result shown. Rule as the data show it, unless noted: active = inhibition above about 30%; inactive = the rest.

SMILES	CCHF vOTU inh-1	RN4220 kill	PrP UTR inh	PfHsp40 rescue	ugtP null kill	PrPC surface inh	CCHF vOTU inh-2
CN(C)c1ccc(-c2[nH][nH]c(=O)c2NC(=O)c2ccc3ccccc3n2)cc1	105*	x	x	x	x	-4	-11
CN(C)S(=O)(=O)N1CCCN(S(=O)(=O)N(C)C)CC1	44*	4	-38	0	-5	-1	-10
O=C(O)CSc1cc(NS(=O)(=O)c2ccc(Cl)cc2)c2ccccc2c1O	104*	x	-37	14	x	-16	95*
COc1cc(N)c2ncccc2c1Cl	97*	5	-26	-1	11	-6	-6
CN(C)Cc1c(C(=O)NN=Cc2cccc(OCc3c(F)cccc3Cl)c2)nnn1-c1nonc1N	x	0	x	x	-3	x	x
CC(C)(C)C(=O)NC(=S)NNC(=O)c1ccncc1	3	19	-1	1	-2	2	x
COc1ccc(NC(C)C(=O)NN=Cc2ccccc2OCc2ccc(Br)cc2)cc1 (stereo not drawn)	x	-1	x	x	-3	x	x
O=C1Nc2cc(C(=O)NCC3CCCO3)ccc2S/C1=C/c1ccccc1F (stereo not drawn)	31*	7	11	-1	-8	2	-23
Nn1cnnc1N/N=C/c1ccc(Cl)cc1Cl	102*	x	-14	0	x	-13	-17
COc1ccc(NC(=S)Nc2cccc3cnccc23)cc1	3	1	-10	-1	3	-13	x
CS(=O)(=O)C1=NN2C(=N)/C(=C\c3ccc(OC(=O)c4ccco4)cc3)C(=O)N=C2S1	0	10	0	1	5	-6	x
CNC(=O)C1OC(n2cnc3c(NCc4cccc(I)c4)nc(Cl)nc32)C(O)C1O (stereo not drawn)	x	8	x	x	-17	x	x
CC1CCc2sc(C(=O)N(C)CC(=O)Nc3cccc(F)c3)cc2C1 (stereo not drawn)	30*	-3	-62	-1	3	7	-5
CC(C)N(C)C1=CC(=O)C(N(C)C(C)C)=CC1=O	44*	0	-59	-1	2	-18	-2
CC(C)N(C(=O)Nc1ccc2nsnc2c1)C(C)C	98*	2	x	x	7	-6	67*
COc1ccc(C(=O)NN=Cc2cc(Br)ccc2O)cc1OC	x	4	x	x	3	x	x
COc1cc(C=NN2CCN(c3ccccc3OC)CC2)ccc1OC(C)=O	x	1	x	x	2	x	x
CCOC(=O)c1c(/N=C/c2cc([N+](=O)[O-])ccc2O)sc(C)c1C	30*	x	-40	0	x	-13	13
CC(=O)c1ccc(NC2=C(N3CCOCC3)C(=O)c3ccccc3C2=O)cc1	93*	11	-9	0	13	-6	67*
CC1=NN(c2ccccc2)C(=O)C1C=Nc1ccc(N(C)C)cc1 (stereo not drawn)	30*	3	-34	3	5	-3	2
CSc1ccc(-c2nc(CN3CCCCC3c3cccnc3)c(C)o2)cc1 (stereo not drawn)	32*	-1	-24	1	6	4	-18
O=S1(=O)CCOCC(c2ccccc2)N1Cc1ccccc1 (stereo not drawn)	x	4	x	x	-4	x	x
c1coc(-c2nnc(-c3ccco3)nn2)c1	45*	1	-20	0	-1	-2	53*
O=C(NCCCn1ccnc1)c1noc2c1CCc1ccccc1-2	39*	1	-37	2	-7	7	22
Cn1ccc2c(N3CCCC3)cc3c(c21)C1CCC3O1 (stereo not drawn)	38*	x	x	x	x	-11	-14
SMILES	CCHF vOTU inh-1	RN4220 kill	PrP UTR inh	PfHsp40 rescue	ugtP null kill	PrPC surface inh	CCHF vOTU inh-2
COCC1=C(C(=O)OC(C)OC(=O)OC(C)C)N2C(=O)[C@@H](NC(=O)/C(=N\OC)c3csc(N)n3)[C@H]2SC1 (stereo partly drawn)	3	x	-9	0	x	9	x
Cc1cc(C=NNC(=O)C(O)(c2ccccc2)c2ccccc2)c(C)n1-c1ccccc1	x	0	x	x	8	x	x
C=CCN1CCc2cc(O)c(O)cc2C(c2ccccc2)C1 (stereo not drawn)	1	5	-1	-1	-5	-3	x
COCCCNC(=S)N1CCN(c2nc(C)nc3sc4c(c23)CCCC4)CC1	3	-6	-22	0	22	0	x
Cc1nnc(C)n1N=Cc1cccnc1	x	3	x	x	4	x	x
CC(C)(C)c1cc[n+](C2=C([O-])c3ccccc3C(=O)/C2=N\S(=O)(=O)c2cccs2)cc1	77*	18	x	x	10	-54	70*
Cc1ccc(OCc2cc(C(=O)N3CCC(C(O)C(C)C)CC3)no2)cc1C (stereo not drawn)	33*	4	-22	4	-3	12	-9
COC(=O)CCC(=O)OC1(C)C(=O)C2=CN(C(CO)CO)C(c3ccc(OC)cc3)=CC2=C(Br)C1=O (stereo not drawn)	31*	x	x	x	x	-4	18
COc1ccccc1CCn1cnc(-c2ccccc2)c1CC(C)C	45*	x	x	x	x	18	18
CCOc1ccc(-c2c(C(=O)NN=Cc3ccc(C)o3)nnn2-c2nonc2N)cc1	x	3	x	x	6	x	x
Cc1cc(C)n(C(=O)C(C#N)=CN(C)C)n1	x	4	x	x	-5	x	x
Cc1nc(C)c(-c2csc(Nc3cccc(O)c3)n2)s1	12	-1	-91	0	0	-9	x
Cc1ccc(S(=O)(=O)N2[C@@H](c3ccccc3)C(C(=O)O)=CC[C@H]2c2ccc3c(c2)OCO3)cc1	0	x	-9	1	x	-2	x
CC[n+]1c(/C=C/c2c[nH]c3ccccc23)ccc2cc(C)ccc21	34*	96*	-25	3	97*	-5	4
Cc1nn(C)c(C(=O)N/N=C/c2ccccc2)c1[N+](=O)[O-]	31*	x	-15	0	x	0	-13
Cc1oc(N=Cc2ccc(F)cc2)c(C#N)c1C	x	1	x	x	1	x	x
CC(=O)Nc1ccc(/C=N/NC(=S)NC(C)C)cc1	36*	x	-1	-1	x	-14	3
O=C(O)c1cc(-c2c[nH]c3ccccc23)nc2ccc3ccccc3c12	-5	x	-3	-2	x	4	x
COc1ccc(C=NNC(=O)CCOc2ccccc2C)cc1OC	x	-3	x	x	14	x	x
COc1ccccc1CNC(=O)CSc1ccc(-c2cccs2)nn1	8	x	6	0	x	-2	x
COC(=O)C1CC2CCC(O)CC2N1Cc1ccc(Cl)cc1 (stereo not drawn)	x	2	x	x	1	x	x

Screening data (PubChem)
